Source: PubChem (National Center for Advancing Translational Sciences (NCATS))
In the library only some 19% were active in any assay of this set; here they are far more common.
TGFb SMAD3 inh: qHTS for Inhibitors of TGF-b; AID 588855, 2011; 410,000 compounds, 1.2% hits; HepG2 CAGA-GFP TGF-b/SMAD3 reporter, GFP fluorescence, 18 h; TGF-beta stimulated, 500 pg/mL final; Potency, µM (doses to about 46.1 µM), for inactives: at the highest dose activity, negative = inhibition, most hits filed as inhibitors; note: potency is the fitted concentration of half-maximal effect; % is set by controls: 0 for no effect and ±100 for the full control effect; nearly all actives have a fitted effect of over 65% in size
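Cell-based qHTS in HEPG2 carrying a CAGA-GFP Smad reporter; compounds added before 500 pg/mL final TGF-beta, 18 h incubation at 37 degrees C, GFP fluorescence quantified per cell by imaging cytometry.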
DT40 TDP1 CPT: qHTS for Inhibitors of human tyrosyl-DNA phosphodiesterase 1 (TDP1): qHTS in cells in presence of CPT | chicken DT40 Tdp1-/-;hTDP1 cells + 20 nM CPT, ATP luminescence, 48 h | Potency, µM (series often up to 46.2 µM), for inactives: at the highest dose activity change, negative = growth inhibition, actives largely listed as inhibitors | 420,000 compounds, 12% hits | AID 686979, 2013; note: potency is the fitted concentration of half-maximal effect; % is set by controls: 0 for no effect and ±100 for the full control effect; nearly all actives have a fitted effect of over 55% in size
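Chicken DT40 Tdp1-/- cells complemented with human TDP1, 400 cells/well, exposed to compounds plus 20 nM camptothecin for at least 48 h at 37 C; viability read as ATP content by CellTiter-Glo luminescence.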
TDP1 block: qHTS Assay for Inhibitors of Tyrosyl-DNA Phosphodiesterase (TDP1); 350,000 compounds, 0.28% hits; recombinant TDP1, AlphaScreen DNA substrate cleavage; Potency, µM (highest dose often 130 µM), inactives show top-dose activity change, negative = inhibition, usual class: inhibitors; note: potency is the fitted concentration of half-maximal effect; % is set by controls: 0 for no effect and ±100 for the full control effect; nearly all actives have a fitted effect of over 40% in size
Target sequence (Q9NUW8 whole entry, looked up): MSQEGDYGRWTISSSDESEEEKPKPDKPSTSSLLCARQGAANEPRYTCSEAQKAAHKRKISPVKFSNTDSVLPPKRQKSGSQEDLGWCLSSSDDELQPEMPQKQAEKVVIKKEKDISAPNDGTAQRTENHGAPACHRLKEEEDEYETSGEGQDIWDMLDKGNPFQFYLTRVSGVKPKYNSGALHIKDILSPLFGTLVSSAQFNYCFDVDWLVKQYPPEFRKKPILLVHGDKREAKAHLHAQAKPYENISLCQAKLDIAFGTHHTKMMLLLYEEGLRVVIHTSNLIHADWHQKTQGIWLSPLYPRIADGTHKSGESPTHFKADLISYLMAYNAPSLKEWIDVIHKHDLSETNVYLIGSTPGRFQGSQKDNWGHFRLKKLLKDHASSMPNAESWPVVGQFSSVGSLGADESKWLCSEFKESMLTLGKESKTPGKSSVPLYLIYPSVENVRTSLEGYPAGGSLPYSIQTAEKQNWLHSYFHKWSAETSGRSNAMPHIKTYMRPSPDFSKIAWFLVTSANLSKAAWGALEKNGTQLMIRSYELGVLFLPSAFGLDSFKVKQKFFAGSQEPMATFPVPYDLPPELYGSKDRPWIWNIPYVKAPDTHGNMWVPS
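Enzyme-compound mixtures sat 15 min at room temperature, followed by a 5 min reaction with 15 nM final substrate and 10 min with AlphaScreen beads. Recombinant human Tdp1 was used at 1 nM final.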
IL-1B inflam inh: qHTS for Inhibitors of Inflammasome Signaling: IL-1-beta AlphaLISA Primary Screen | THP-1 LPS/ATP IL-1B secretion, AlphaLISA, 16 h; active compounds read low | activity change, % at 57.5 µM | 360,000 compounds, 4.7% hits; in the data active = activity change below about -50%; inconclusive = mostly about -30% to -49%; note: % is set by controls: 0 for no effect and ±100 for the full control effect
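THP-1 cells pretreated 1 hr with compounds (up to 57.5 uM final), then stimulated with LPS (250 ng/mL final) plus ATP (1.25 mM final); secreted IL-1B measured by AlphaLISA after 16 hr, decreased signal indicating inhibition.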
DT40 TDP1 no CPT: qHTS for Inhibitors of human tyrosyl-DNA phosphodiesterase 1 (TDP1): qHTS in cells in absence of CPT | DT40 Tdp1-/- hTDP1 cells, no CPT, ATP luminescence, 48 h | Potency, µM (top dose mostly 46.2 µM), for the others: top-dose activity change, negative = growth inhibition, hits mostly inhibitors | 420,000 compounds, 15% hits | AID 686978, 2013; note: potency is the fitted concentration of half-maximal effect; % is set by controls: 0 for no effect and ±100 for the full control effect; nearly all actives have a fitted effect of over 55% in size
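Cells were dispensed at 400 per well, compounds added by pin tool, plates incubated ≥48 hr at 37 °C, then CellTiter-Glo added for 30 min at room temperature before luminescence reading. Line: DT40 Tdp1-/- complemented with hTDP1; camptothecin omitted.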
HepG2 tox: qHTS for Inhibitors of TGF-b: Cytotox Counterscreen; Potency, µM (highest dose often 46.1 µM), inactives show top-dose activity change, negative = cytotoxicity, usual class: cytotoxic; AID 588856, 2011; 410,000 compounds, 0.76% hits; HepG2 CAGA-GFP viability, ATP luminescence, 18 h; note: potency is the fitted concentration of half-maximal effect
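HepG2 CAGA-GFP cells (1000/well, DMEM with 1% FBS) received compound, then TGF-beta at 500 pg/mL final, and were incubated 18 hours at 37 degrees C. Viability was read by CellTiter-Glo luminescence. Media-only wells were set as complete cell-killing and DMSO as no toxicity.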
Numbers without * were called inactive; ? = inconclusive; / = no result shown; [ ] = dose if it differs, or a comment. Unless noted, calls come from the whole dose curve; as a rule, active = well fitted curve in the direction sought with a large enough effect; inconclusive = small, poorly fitted or top-dose-only effect, or another doubt; inactive = no such curve, though single readings can be large; an effect the other way counts as inactive or inconclusive.

SMILES	TGFb SMAD3 inh	DT40 TDP1 CPT	TDP1 block	IL-1B inflam inh	DT40 TDP1 no CPT	HepG2 tox
Cc1ccc(N2CCN(c3ncccc3[N+](=O)[O-])CC2)c(C)c1	?	1.6%	/	-50.4*	?	-37.2%
NS(=O)(=O)c1ccc(NC(=O)CN2CCN(S(=O)(=O)/C=C/c3ccccc3)CC2)cc1	-8.4%	-3.8%	/	3.5	-14.9%	-9.0%
CCC(C)Nc1nc(N)c([N+](=O)[O-])c(N2CCCCCC2)n1 (stereo not given)	-27.4%	?	/	?	2.59µM*	-3.9%
CC(=O)Nc1ccc(S(=O)(=O)NC(C)(C#N)C2CC2)cc1 (stereo not given)	-4.9%	-3.5%	8.0%	12.6	-12.9%	13.4%
Cc1ccc(CS(=O)(=O)Cc2ccc(C(=O)NCc3cccs3)o2)cc1	-3.2%	18.4µM*	1.2%	-4.8	-24.7%	-0.9%
c1ccc(-c2c(-c3ccccc3)n(Cc3ccco3)c3ncnc(NCCCn4ccnc4)c23)cc1	?	?	10.4%	-98.2*	?	20µM*
COc1cc(OC)cc(C(=O)N/N=C/c2ccc(OC)c(COc3ccc4ccccc4c3)c2)c1	-28.5%	4.11µM*	0.0%	38.6	6.51µM*	-3.1%
COc1ccc(Nc2nc(N)nc(CN3CCC(C)CC3)n2)cc1	1.0%	0.9%	2.6%	-17.1	-5.9%	0.6%
CC12C=CC(=O)C=C1CCC1C2C(O)CC2(C)C1CCC2(O)C(=O)CO (stereo not given)	-2.6%	-28.8%	/	-59.8*	-23.6%	-0.6%
Nc1ccccc1Oc1ccccc1	/	/	2.3%	/	/	/
CCN(C(=O)COC(=O)/C(=C/c1ccccc1)n1nnnc1C)C1CCCCC1	-14.1%	?	1.0%[0.505 µM]	-96.6*	23.1µM*	-25.1%
Cn1nc(N2CCN(S(=O)(=O)c3ccccc3)CC2)c(=O)n(C)c1=O	11.5%	?	-0.2%	-4.4	?	-6.1%
COc1cccc(CNC(=O)c2nn(-c3ccc(C)cc3)c(=O)c3c2c2ccccc2n3C)c1	4.5%	?	0.0%	/	?	-3.0%
CCCCNC(=O)c1ccc2c(SCC(=O)O)c3c(nc2c1)CCCC3	25.6%	-6.4%	5.3%	1.9	-2.7%	3.0%
Cc1cccc(Cc2nc3ccccc3[nH]2)c1	-1.4%	-20.2%	/	-17.2	?	4.5%
C=CCNC(=S)N/N=C/c1ccc(OCc2ccccc2Cl)cc1	-24.2%	?	3.9%	14.0	-27.3%	-30.0%
COCc1cc(=O)oc2cc(NC(=O)c3ccc(C(C)(C)C)cc3)ccc12	-28.4%	9.2µM*	/	-11.7	14.6µM*	-34.1%
CCCCCC1CCC(C(=O)N2CCOCC2)CC1 (stereo not given)	20.3%	-1.9%	/	-4.9	-14.7%	-8.1%
Cc1ccc(CNC(=O)c2ccc(-n3cnc4cccnc43)cc2)cc1	14.1%	/	5.6%	/	/	-0.8%
CN(C)CCNC(=O)C1CCN(Cc2cc3ccccc3n2Cc2ccccc2)CC1	?	20.6µM*	1.5%	/	16.4µM*	11.2µM*
COC(=O)COc1ccc(Oc2nc(NC(C)(C)C)nc(N(C)C)n2)nn1	-2.5%	0.6%	4.7%	/	-28.3%	0.6%
COCCCNC(=O)C1CCN(C(=O)c2cc3sccc3n2Cc2ccc(Cl)cc2)CC1	?	13µM*	1.0%	/	20.6µM*	-22.5%
CC(=O)c1ccc(NC(=O)CN2C(=O)NC(C)(C3CCCCC3)C2=O)cc1 (stereo not given)	-5.3%	-5.9%	1.7%	0.0	8.6%	-1.7%
O=C1CCC([N+](=O)[O-])C(c2ccccc2F)N1 (stereo not given)	-1.2%	-8.9%	/	-14.4	-0.6%	-6.5%
O=C(NCCCCc1ccccc1)c1cccc(NC(=O)C2CCC2)c1	-1.3%	-6.2%	/	-5.2	-29.8%	-23.3%
SMILES	TGFb SMAD3 inh	DT40 TDP1 CPT	TDP1 block	IL-1B inflam inh	DT40 TDP1 no CPT	HepG2 tox
COc1cc(C(=O)NC2CCN(C)CC2)ccc1Nc1ncc2c(n1)N(C1CCCCC1)CCC(=O)N2C	?	0.92µM*	/	3.7	0.581µM*	12.6µM*
CCN(c1ccccc1)S(=O)(=O)c1ccc(OC)c(NC(=O)CNC)c1	-2.5%	5.4%	/	0.0	-27.2%	-13.7%
CCc1ccc(NC(=O)C2CCCN(S(=O)(=O)c3c(C)noc3/C=C/N(C)C)C2)cc1 (stereo not given)	?	?	-1.3%	/	?	-13.2%
Cc1ccc(NC(=O)c2ccc3c(c2)NC(=O)c2ccccc2S3)cc1	-1.2%	3.66µM*	-2.0%	/	2.59µM*	-35.9%
O=C(N[C@@H]1CCC(=O)N(CC[C@H](Sc2ccc(Br)cc2)c2ccccc2)CC1)OCc1ccccc1	?	25.9µM*	-1.4%	?	18.4µM*	2.7%
CCN1C(=O)CC(c2ccccc2)N(C2CCCC2)c2nc(Nc3ccc(C(=O)NC4CCN(C)CC4)cc3OC)ncc21 (stereo not given)	?	?	5.9%	-77.3*	?	12.6µM*
CCOC(=O)[C@]12Cc3c(cc(OC)c(OC)c3OC)[C@H]1N(CCC(=O)OC)C(=O)c1cc(OC)ccc12	/	?	/	-116.3*	16.4µM*	/
COc1ccc(C(=O)CC2(O)C(=O)N(Cc3ccccc3Cl)c3ccccc32)cc1 (stereo not given)	-19.1%	/	4.5%	/	/	-11.5%
CSc1ccc(CN2CCN(S(=O)(=O)Cc3ccccc3)CC2)cc1	2.2%	?	-6.8%	-6.2	?	2.8%
OC[C@H]1OC(O)[C@@H](O)[C@@H](O)[C@H]1O (stereo not given in full)	/	/	25.2%	/	/	/
COc1ccc(CCNC(=O)C2CCCN(c3nc4c(C)cc(C)cc4s3)C2)cc1OC (stereo not given)	-5.8%	20.6µM*	-2.0%	/	13µM*	-16.3%
CC(C)c1nnc(SCC(=O)NC2CCCCC2)n1C	10.4%	14.1%	2.2%	6.6	10.8%	-7.7%
Cc1cc2nnc(SCC(=O)Nc3cc(S(=O)(=O)N4CCOCC4)ccc3Cl)n2c2ccccc12	0.0%	?	5.5%	?	16.4µM*	8.4%
Cc1cc(C)cc(C(=O)NCCc2sc(-c3ccc(F)cc3)nc2C)c1	-15.1%	13µM*	6.2%	/	20.6µM*	-16.6%
COc1cccc([C@@H]2Oc3ccc(OC)cc3C(=O)[C@H]2OC(=O)NS(=O)(=O)c2ccc(F)cc2)c1	/	/	3.1%	/	/	/
Cn1nnc2c[n+](CC(=O)c3ccc4ccccc4c3)cc(Br)c21	?	?	1.9%	-101.4*	14.6µM*	-69.7%
